NS1 inh – inhibitors of influenza NS1 protein function; 270,000 tested, 0.4% active; AID 2326; Potency, µM (top dose mostly 46.1 µM), for the others: at the highest dose activity, positive = more growth; calls by dose curve; further: potency means the concentration at half of the fitted maximal effect; actives are rising curves; nearly all actives have a fitted effect of over 50% in size
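In this qHTS, NS1 from influenza A is expressed in budding yeast, where it slows growth. Cells are switched from glucose to 2% galactose medium (pH 6.0, -URA), treated with compound, and growth recovery is read at OD600.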
CHX counter – affects cycloheximide protein synthesis inhibition readout, counter-screen | cell reporter, cycloheximide protein synthesis inhibition counterscreen | max response, % | 300,000 tested, 12% active | AID 2314; in the data active means max response mostly above about 13%, no sharp cut-off; inactive means mostly below about 14%; further: read at 38.3 µM for the half of the compounds with a filed dose; 0% is about no effect
Pf growth 96h – inhibits malaria parasite growth, 96 h; P. falciparum luciferase reporter growth, 96 h; 320,000 tested, 6.9% active; Potency, µM (series often up to 28.7 µM), for the others: top-dose activity change, negative = inhibition, most hits filed as inhibitors; further: potency means the concentration at half of the fitted maximal effect; on the % scale 0 is the no-effect control and ±100 the full control effect
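Delayed-death screen, second-generation endpoint: infected erythrocytes, 2% hematocrit, 0.05% parasitemia final; 96 hours at 37 C, 5% CO2; luciferase detection reagent; luminescence decrease equals reduced growth.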
Shiga inhibitor – blocks Shiga toxin action in Vero cells. Vero cells, Shiga toxin protein synthesis inhibition reporter. inhibition, % at 38.7 µM. 290,000 tested, 9.2% active; in the data active means inhibition mostly above about 28%, no sharp cut-off; inactive means mostly below about 43%; further: 0% is about no effect
Pf growth 48h – inhibits P. falciparum growth in the first generation, 48 h; P. falciparum luciferase growth in erythrocytes, 48 h; Potency, µM (top dose mostly 28.7 µM), for inactives: top-dose activity change, negative = inhibition, most hits filed as inhibitors; 310,000 tested, 5.9% active; AID 504832; further: potency means the concentration at half of the fitted maximal effect; on the % scale 0 is the no-effect control and ±100 the full control effect
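A one-generation exposure of luciferase-tagged malaria parasites in RPMI 1640/Albumax erythrocyte culture, 37 C and 5% CO2. Inhibition is inferred from decreased luminescence after adding detection reagent.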
The depositor's hits bear a star; i = inactive; u = inconclusive; x = not tested or not shown; [ ] = dose if it differs, or a comment. Only some compounds are listed: those with a hit (about 21% of all), similar ones and a draw of the others. Unless noted, the call rests on the fitted dose curve; in most records, active means well fitted inhibition curve with a large enough effect; inconclusive means small, poorly fitted or top-dose-only effect, or another doubt; inactive means no such curve, though single readings can be large or run the other way.

SMILES | NS1 inh | CHX counter | Pf growth 96h | Shiga inhibitor | Pf growth 48h
CC(C)CCNC(=O)C(c1cccs1)N(CC1CCCO1)C(=O)Cn1nnc2ccccc21 (centres undefined) | -0.8% | -1.4 | -2.7% | -8.3 | u
CCc1ccc(N(C(=O)c2snc(C(N)=O)c2N)C(C(=O)NCC2CCCO2)c2cccs2)cc1 (centres undefined) | x | 36.6* | 10.1% | 56.9 | u
CC(=O)Nc1cccc(Oc2ncnc3scc(-c4ccc(C(C)C)cc4)c23)c1 | -1.0% | -1.8 | u | 12.8 | u
COC(=O)c1cc(NC(=O)Cn2c(=O)cnc3ccccc32)cc(C(=O)OC)c1 | 6.2% | -7.4 | 5.8% | -9.2 | 32.0%
COCc1cc(=O)[nH]c(Cc2c(Cl)cccc2Cl)n1 | 4.9% | -2.5 | 18.1% | -12.9 | 5.5%[0.00184 µM]
COc1ccc(C2c3[nH]c4ccccc4c3C[C@H]3C(=O)N(CCCO)CC(=O)N23)cc1OC (some centres undefined) | -1.5% | -3.8 | -10.6% | -6.6 | -18.2%
CCN(CC)CCNc1ccnc2cc(Cl)ccc12 | -1.4% | 3.3 | 0.9% | -5.8 | 0.0738µM*
CCc1cccc2c(C(=O)COC(=O)c3cnc(C)cn3)c[nH]c12 | x | x | -25.8% | x | -29.4%
COc1cc(C(=O)Nc2ccc(N3CCN(C(=O)c4ccc(C)cc4)CC3)cc2)cc(OC)c1OC | 16.1% | -1.6 | -18.0% | -16.1 | 23.8%
COc1ccc(-c2nc3ccccn3c2Cl)cc1 | -66.5% | 40.6* | 455.0% | 22.2 | 238.0%
C=CC[n+]1c(-c2ccccc2)csc1NC(C)(C)C | x | -1.8 | 14.7µM* | -6.1 | 10.4µM*
CC1(C)CC(=O)C2=C(C1)O[C@@]1(CCCCN3C(=O)c4ccccc4C3=O)Cc3cc(C#N)ccc3C2O1 | 7.9% | -1.1 | 49.3%[5.75 µM] | i | 1.51µM*
COc1ccc(C2=NN(c3ccc(C(=O)O)cc3)C(c3ccc(OC)c(OC)c3)C2)cc1 (centres undefined) | 18.9% | 38.6* | 51.7% | 52.9* | 69.8%
O=C(COC(=O)c1cccc(Br)c1)NCCc1ccccc1 | -5.9% | -4.1 | 13.2% | 10.3 | 1.6%
Cc1ccc(S(=O)(=O)N2CCN(C(=O)CSc3ncn[nH]3)CC2)cc1 | x | x | u | x | -23.6%
COc1ccc(-c2nnc(SCC(=O)NC(=O)NCc3ccco3)o2)cc1 | 6.2% | 9.4* | 56.1% | 13.8 | -4.3%
COc1ccc(/C=C/C(=O)c2ccc(Cl)s2)cc1O | -210.7% | 24.0* | 14.4% | 59.8 | x
COc1ccc(OCC(=O)N(Cc2sccc2C)C2CCS(=O)(=O)C2)cc1 (centres undefined) | 5.8% | -3.3 | u | 1.6 | -4.9%
COC(=O)N/N=C\c1ccc(OC/C=C/c2ccccc2)c(OC)c1 | -11.9% | -1.9 | u | -12.0 | 10.4%
NC(=O)C1CCCN(C(=O)c2ccc(-c3cccc(Cl)c3Cl)o2)C1 (centres undefined) | x | x | 169.9% | x | 159.5%
CN(CCOC(=O)CN1C(=O)c2ccccc2C1=O)C1=NS(=O)(=O)c2ccccc21 | x | -2.6 | 12.3% | -20.8 | 2.5%
Nc1ccc2nc(-c3cccnc3)[nH]c2c1 | 8.0% | 15.1* | -15.7% | 12.7 | u
CCc1cccc(NC(=O)C2CCN(S(=O)(=O)c3ccc4c(c3)NC(=O)CO4)CC2)c1 | 18.0% | -4.9 | 49.9% | 22.7 | -11.8%
O=C(Cc1ccccc1[N+](=O)[O-])NCCC1=CCCCC1 | -0.7% | 25.7* | u | 61.1* | 9.6%
CC1CN(c2nc3ccccc3cc2-c2ccccc2)CC(C)O1 (centres undefined) | x | 10.4 | u | 2.5 | 0.0%
SMILES | NS1 inh | CHX counter | Pf growth 96h | Shiga inhibitor | Pf growth 48h
CN(Cc1ccon1)Cc1cn(C)nc1-c1cccc(Cl)c1 | -2.5% | 33.4* | -8.3% | 70.6 | 179.3%
CCS(=O)(=O)N1CCCC(c2nc(-c3cccc(OC)c3)no2)C1 (centres undefined) | -14.7% | 42.0* | -26.2% | 103.7* | 112.1%
O=C(Nc1nnc(SCc2ccc(F)cc2)s1)C1=COCCO1 | x | x | u | x | 49.7%
COc1ccc(-n2c(CNC(=O)COc3ccc(Cl)cc3Cl)n[nH]c2=S)cc1 | x | -3.3 | u | -3.0 | -7.3%
CC(C)OC(=O)c1cc2ccccc2[nH]1 | 5.9% | 23.3* | u | 53.9* | 29.2%
Cc1ccc(C(=O)NCCc2nnc3ccc(SCC(=O)N4CCCC4)nn23)cc1 | -5.1% | 42.3* | u | 53.4* | -21.7%
O=C(/C=C/c1ccccc1[N+](=O)[O-])NCc1ccc(Cl)cc1 | 1.3% | -1.2 | 0.0% | 31.5 | -2.3%
O=S(=O)(Nc1cccc(-c2ccc(N3CCCCCC3)nn2)c1)c1ccc(F)cc1 | 7.8% | 42.7* | -12.0% | 84.6* | 36.6%
CCCCCCCCCn1c2c(c(=N)c3c1CCC3)CCCC2 | -60.4% | -7.8 | 27.4% | -53.2 | u
CCc1ncc(/C=C2\C(=O)Nc3ccccc32)[nH]1 | -0.6% | 26.3* | 70.4% | 28.7 | 34.6%
COc1ccc([C@@H]2[C@@H]3C(=O)N(C(C)(C)C)C(=O)[C@@H]3[C@]3(Cc4ccc(Cl)cc4)C(=O)N(c4ccc(OC)cc4)C(=O)N23)cc1 | x | x | 13.1µM* | x | u
O=C(COc1ccc2c(C(F)(F)F)cc(=O)oc2c1)NCc1cccs1 | -5.7% | -1.9 | 23.9% | 8.4 | 19.9%
O=C(Cc1cccc2ccccc12)N1CCN(c2ncccn2)CC1 | -2.2% | -4.1 | 11.5% | -1.9 | -5.5%
CC(C(=O)NC1C=CS(=O)(=O)C1)N1C(=O)/C(=C/c2cccc(Cl)c2)SC1=S (centres undefined) | 7.4% | 9.1 | 30.5% | 19.7 | -13.9%
COCCn1c(C)cc(C(=O)COC(=O)C2CC(=O)N(CCc3ccc(OC)c(OC)c3)C2)c1C (centres undefined) | x | x | 10.9% | x | -15.8%
CN(C)CCN(C(=O)c1cccc2ccccc12)c1nc2cc3c(cc2s1)OCO3 | -14.4% | 12.4 | u | 25.3 | 9.28µM*
O=S(=O)(c1ccc(F)cc1)N(CCO)CC(O)Cn1c2ccccc2c2ccccc21 (centres undefined) | -34.8% | -2.3 | u | -3.5 | 14.7µM*
O=C(COc1ccccc1)N1CCc2ccccc21 | -6.4% | 31.1* | 3.9% | 75.9* | 90.7%
Cc1ccc(N(C(=O)c2ccccc2Cl)C2=NC(C)CS2)c(C)c1 (centres undefined) | -4.3% | 8.5 | 14.7µM* | 9.9 | u
CCN(CC)CCCN1C(=O)c2oc3ccccc3c(=O)c2C1c1cccc(OC)c1OC (centres undefined) | -10.4% | -4.1 | -17.9% | -7.0 | u
CSCc1cc(N(C)C)nc(SCc2ccc(Cl)c(Cl)c2)n1 | -12.4% | -8.5 | u | -25.4 | 10.4µM*
COc1ccc(/C=C/C(=O)c2ccccn2)cc1 | x | 23.6* | 149.0% | 42.6 | 412.4%
COC(=O)c1cnn(-c2ccc(C(=O)Nc3ccc(C(C)=O)cc3)cc2)c1N | x | x | u | x | 5.22µM*
CC(C)C[C@H](NC(=O)c1[nH]cnc1C(=O)N[C@@H](Cc1ccccc1)C(=O)OC(C)(C)C)C(=O)OC(C)(C)C | 9.2% | -2.1 | u | -7.7 | 9.28µM*
Cc1cc(Cl)ccc1C(=O)C1CCCN(C(=O)c2cncs2)C1 (centres undefined) | -107.1% | -2.1 | -1.3% | -14.0 | 1.3%
CCCOc1ccc(/C=N/Nc2ccccc2[N+](=O)[O-])c(OCCC)c1 | 3.2% | 27.9* | 0.0% | 14.3 | u
Cc1nn(C(C)C(=O)N/N=C/c2ccc(N(C)C)cc2)c(C)c1[N+](=O)[O-] (centres undefined) | -13.5% | -0.9 | 39.8% | -13.1 | 33.4%
